The record followed here is article PMC4336329 (PLoS ONE, 2015).

Molecules are shown by their SMILES. Screen size: about 310,000 compounds; about 14,000 (4.5%) showed an effect of 50% or more. The effect is printed as a negative number. The list comes from a sample in which strong results are over-represented; it also holds similar structures and randomly drawn compounds.
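Also: peak tail current of the secondary pulse compared with the same well before compound.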

The target in this test is human ether-à-go-go-related gene (hERG) potassium channel (human, UniProt Q12809). In words: primary screen, population patch clamp on CHO cells stably expressing hERG; higher = less effect of the substance.
Sequence of human ether-à-go-go-related gene (hERG) potassium channel (Q12809 whole entry, looked up): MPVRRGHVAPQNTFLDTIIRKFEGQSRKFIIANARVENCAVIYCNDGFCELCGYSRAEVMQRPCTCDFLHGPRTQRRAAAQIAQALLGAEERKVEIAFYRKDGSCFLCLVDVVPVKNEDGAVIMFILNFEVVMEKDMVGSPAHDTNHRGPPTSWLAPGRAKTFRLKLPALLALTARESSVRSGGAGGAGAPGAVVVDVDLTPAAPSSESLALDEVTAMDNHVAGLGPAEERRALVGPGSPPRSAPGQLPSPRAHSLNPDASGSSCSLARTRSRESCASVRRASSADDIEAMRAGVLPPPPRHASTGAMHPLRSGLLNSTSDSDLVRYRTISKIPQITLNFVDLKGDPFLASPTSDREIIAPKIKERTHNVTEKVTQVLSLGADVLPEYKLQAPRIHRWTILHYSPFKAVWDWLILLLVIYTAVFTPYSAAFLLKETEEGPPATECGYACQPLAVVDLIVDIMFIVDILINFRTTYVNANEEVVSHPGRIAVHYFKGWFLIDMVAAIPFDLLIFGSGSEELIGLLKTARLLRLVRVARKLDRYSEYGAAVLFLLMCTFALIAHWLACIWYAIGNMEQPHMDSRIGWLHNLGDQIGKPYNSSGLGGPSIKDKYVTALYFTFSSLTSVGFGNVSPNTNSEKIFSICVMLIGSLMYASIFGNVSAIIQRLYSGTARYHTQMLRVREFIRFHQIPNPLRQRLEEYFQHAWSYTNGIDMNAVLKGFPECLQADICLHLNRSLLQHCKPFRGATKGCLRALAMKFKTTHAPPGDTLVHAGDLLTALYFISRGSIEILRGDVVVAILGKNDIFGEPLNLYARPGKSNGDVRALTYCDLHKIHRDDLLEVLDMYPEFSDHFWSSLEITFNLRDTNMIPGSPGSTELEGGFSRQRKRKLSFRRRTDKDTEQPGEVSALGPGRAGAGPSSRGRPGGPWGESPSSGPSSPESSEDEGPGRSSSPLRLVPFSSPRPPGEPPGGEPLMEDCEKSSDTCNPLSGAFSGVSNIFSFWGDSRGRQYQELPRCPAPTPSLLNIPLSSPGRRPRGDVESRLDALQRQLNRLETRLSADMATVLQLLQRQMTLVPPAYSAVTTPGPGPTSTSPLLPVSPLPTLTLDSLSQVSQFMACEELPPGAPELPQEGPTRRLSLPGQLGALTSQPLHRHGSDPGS
Consider `C/C(=N/OC(=O)c1c(-c2c(Cl)cccc2Cl)noc1C)c1cnccn1`, for which the “hERG current change (%, negative = inhibition) at 10uM” value was -1.72%. Under `O=C(c1cccs1)N1CCN=C1SCc1ccccc1` stands 7.77%; under `CCCCn1c(N)c(N(CC(C)C)C(=O)CN2C(=O)c3ccccc3C2=O)c(=O)[nH]c1=O`, -7.79%. Regarding `CC1CCN(c2ccc3nnc(CCC(=O)Nc4cc(F)ccc4F)n3n2)CC1`, the “hERG current change (%, negative = inhibition) at 10uM” value is given as -37.5%. For `CC1=C(C(=O)NC(C)c2ccccc2)C2(CCC(C)CC2)OC1=O` (centres unmarked) the value was -4.71%.

As for `CC(C)(C)CN1CCN(CCCc2ccccc2)C(CCO)C1` (centres unmarked), the “hERG current change (%, negative = inhibition) at 10uM” value was -53.7%. As for `CCN(CC(=O)NCc1cccs1)S(=O)(=O)c1ccc([N+](=O)[O-])cc1`, the “hERG current change (%, negative = inhibition) at 10uM” value is -68.2%. For `COC(=O)C(C)n1cnc2c(nnn2Cc2ccc(Cl)cc2)c1=O` (centres unmarked) the value was -16.4%; for `CN(C)CCNc1nc2c(c(=O)[nH]c(=O)n2C)n1CC(O)COc1ccc(Cl)cc1Cl` (centres unmarked), -55%. Under `Cc1ccc(NC(=O)CCSc2nnc(C)o2)cc1` stands 2.48%; under `CCC(=O)c1ccc2c(c1)N(CCCN(C)C)c1ccccc1S2.Cl`, -63.5%; under `CSc1ccc(CCNS(=O)(=O)c2c(C)[nH]c(C)c2C(=O)N2CCCCC2)cc1`, -15.2%.

Consider `COc1cccc(OCC(O)CN2CCN(c3ccccc3)CC2)c1.Cl` (centres unmarked), for which the “hERG current change (%, negative = inhibition) at 10uM” value came to -43.4%. Take `O=C(COC(=O)COc1ccccc1[N+](=O)[O-])Nc1ccccc1Br`: the “hERG current change (%, negative = inhibition) at 10uM” value is on record as 3.82%. For `CC(C)N(CCCNC(=O)CC1Oc2ccccc2NC1=O)Cc1ccccc1` (centres unmarked) the value was -26.3%; for `C[n+]1ccc(C(=O)N/N=C/c2ccco2)cc1.[I-]`, 26.7%; for `COc1ccc(C2Nc3ccccc3C(=O)N2O)cc1CN1CCOCC1` (centres unmarked), -2.72%. For `CCCNNC(=O)C(O)(c1cccc(C)c1)c1cccc(C)c1` the value was -2.43%; for `CCCCn1c(O)c(/C=C/C=C/C=Nc2ccccc2)sc1=S`, 31%. `CN(CC1CCCN(CCc2ccc(Cl)cc2)C1)C(=O)c1ccoc1` (centres unmarked): the “hERG current change (%, negative = inhibition) at 10uM” value is listed as -85.7%. Under `c1nc(NC2CCCCC2)c2[nH]cnc2n1` stands -3.86%. Under `CCCCN1C(=O)C(C)=C(C)C1OCCc1ccc(OC)c(OC)c1` (centres unmarked) stands 18.2%; under `COc1ccc(CN2CCCC(C(=O)Nc3cccc(-n4cccn4)c3)C2)cc1` (centres unmarked), -58.9%. For `O=C(O)C(=O)O.O=C(c1ccc(F)cc1)N1CCN(C2CC3CCC2C3)CC1` (centres unmarked) the value was -2.85%.

Consider `CC1CCN(c2nc3ccccc3nc2C(C#N)C(=O)OC2CCCCC2)CC1` (centres unmarked), for which the “hERG current change (%, negative = inhibition) at 10uM” value is on record as 11.3%. For `CSc1nc(C(=O)N2CCc3c([nH]c4ccccc34)C2c2ccccn2)cs1` (centres unmarked) the value was -4.85%.
